Consider 40 compounds from ChEMBL document CHEMBL3988442, “University of Dundee, Small-Polar-MMV Screening Library” (2021).

Molecules are shown by their SMILES.

For the experiment, the target named is AMP-activated protein kinase, AMPK (Homo sapiens) (UniProt P54646+O43741+P54619+Q9UGJ0+Q9Y478+Q13131+Q9UGI9). As to the kind of experiment: AMP-dependent Kinase enzyme assay. An in vitro enzyme assay that detects ADP turnover that is directly proportional to AMPK activity. This uses naive AMPK that is activated during the assay with MK-8722. The note with it: 30 µM. Type of experiment: functional. Details: scale not given: direction of the effect not stated beside the values.
In the case of `CC(C)CN(Cc1ccccn1)Cc1ccccc1OCC(=O)O`, the Percent Effect is -7.24%.

Regarding `CCn1cc(NC(=O)NCCN2CCCc3ccccc32)cn1`, the Percent Effect is 7.2%.

With `Clc1ccc2cccnc2c1CNC1CCc2ncnn2C1` (stereo not given), the Percent Effect turned out to be 3.85%.

Consider `CCCOc1cc(CNC(=O)Nc2cccc(C(C)=O)c2)ccn1`, for which the Percent Effect is -3.21%.

For `CCc1oc(C(=O)N[C@@H]2c3ccccc3C[C@@H]2O)cc1CN1CCCC1`, the Percent Effect stood at 4.06%.

On to `CCNc1cc2c(nn1)CCN(C(=O)c1ccc(-n3cccn3)nc1)C2`, for which the Percent Effect is -5.94%.

As to `CC1COCCN1C(=O)Cc1cc(Cl)c2c(c1)OCCO2` (stereo not given), the Percent Effect was 13.4%.

As for `CCN(CC)C(=O)CS(=O)(=O)c1cc(OC)c(OC)cc1C`, the Percent Effect stood at 3.6%.

As for `Cc1nccc(CNC(=O)NC(c2ncc(C)s2)C2CC2)n1` (stereo not given), the Percent Effect was found to be 0.262%.

Take `Cc1c(Br)cccc1CSc1nnc(CO)n1C`: the Percent Effect stood at 4.59%.

For the compound `CCN1CC2(CCN(CC3CCCO3)CC2)OC1=O` (stereo not given), the Percent Effect is -9.49%.

As for `CCC1(CC)CC(=O)N(CC(O)c2cc(F)ccc2F)C1=O` (stereo not given), the Percent Effect came to 11.8%.

With `COC(=O)C1CCN(C(=O)Cn2ccc(-c3ccsc3)n2)CC1`, the Percent Effect is -3.29%.

On to `O=C(NCCn1ccnc1-c1cc2n(n1)CCNC2)c1ccc(F)cc1`, for which the Percent Effect is 1.27%.

Take `CNC(=O)Cc1ccc(NC(=O)NCc2nc(C)sc2C)cc1`: the Percent Effect was 0.571%.

For the compound `COc1ccc(N2CCN(Cc3nc(CSC)no3)C(C)C2=O)cc1` (stereo not given), the Percent Effect came out at 4.28%.

`COCCN1CC(=O)N2CC[C@@H](O)C[C@H]2C1=O`: the Percent Effect is -8.25%.

For the compound `Cn1ncc2c(NC3CCSC3)nc(-c3ccncc3)nc21` (stereo not given), the Percent Effect stood at 9.02%.

As to `Cc1cccc(S(=O)(=O)NC2CCN(CC(F)(F)F)C2)c1` (stereo not given), the Percent Effect is -6.29%.

On to `CCOC(=O)C1(O)CCN(C(=O)Nc2cccc(F)c2)CC1`, for which the Percent Effect was -1.01%.

For the compound `Nc1nccnc1C(=O)NC1CCN(Cc2ccccc2)C1` (stereo not given), the Percent Effect was 7.89%.

Turning to `CC(C)(C)CN(CCC#N)C(=O)Nc1cccc(N2CCNC2=O)c1`, the Percent Effect was -2.8%.

With `O=C(CC1CC1)N1C[C@@H](O)[C@H](N2CCN(c3ccccc3)CC2)C1`, the Percent Effect was -9.15%.

For `CC(C)OCCN1CCC(Nc2ncc(Br)cn2)CC1`, the Percent Effect amounted to 10.5%.

For `COc1cccc(S(=O)(=O)N2CCN(C)[C@@H]3CS(=O)(=O)C[C@@H]32)c1`, the Percent Effect worked out at 1.52%.

With `O=C(Nc1ccccn1)c1ccc(F)c(S(=O)(=O)NC2CC2)c1`, the Percent Effect is 1.7%.

Take `CC(C)C(=O)Nc1cccc(CNC(=O)CSCc2ccccn2)c1`: the Percent Effect came to 1.74%.

On to `Cc1ccc(NC(=O)CN[C@H](C(N)=O)C(C)C)cc1F`, for which the Percent Effect is -14.9%.

For `CC(C)(C)CN(CCC#N)C(=O)c1cccc(CN2CCCC2)c1`, the Percent Effect turned out to be 7.06%.

Regarding `O=C(CCCn1cccn1)N1CCCC(n2cncn2)C1` (stereo not given), the Percent Effect turned out to be 5.88%.

Take `Cc1cc(C)n(CCN(C)c2ccc(-c3nc(C4CC4)no3)cn2)n1`: the Percent Effect came out at 5.62%.

In the case of `O=C(Cn1cccnc1=O)NCc1cccnc1OCC(F)(F)F`, the Percent Effect turned out to be 0.146%.

As for `c1ccc2c(NC3CCc4ncnn4C3)ncnc2c1` (stereo not given), the Percent Effect turned out to be 2.92%.

Regarding `CN(c1ncc(S(N)(=O)=O)s1)C1CCc2ccccc2C1` (stereo not given), the Percent Effect worked out at 5.32%.

Regarding `CC(CN1CCOC1=O)NC(=O)c1ccccc1Oc1ccccc1` (stereo not given), the Percent Effect was 8.72%.

As for `CCCN(CC(=O)N(C)C)C(=O)c1ccc(-c2nc(C)cs2)cc1`, the Percent Effect was 4.25%.

Take `O=C1CN(Cc2cn(C3CCN(C4CSCCSC4)CC3)nn2)CCN1`: the Percent Effect is -9.53%.

For `Cc1ccc(C)c(CC(=O)NC2CCS(=O)(=O)CC2)c1`, the Percent Effect was -4.86%.

In the case of `NC(=O)c1csc(N2C[C@@H](CN3CCC(O)CC3)[C@@H](CO)C2)n1`, the Percent Effect is -1.72%.

For the compound `CCN(CC)C(CNC(=O)c1ccc(-n2cncn2)cc1)c1ccsc1` (stereo not given), the Percent Effect was -4.43%.
